HT1080 IDH1KD tx: toxicity to HT-1080 IDH1 knockdown cells (counter line). AID 686971. actives 2% (n = 360,000). Potency, µM (series often up to 46.1 µM), for the others: at the top dose activity, negative = toxicity, hits mostly cytotoxic. HT-1080 IDH1 knockdown viability, ATP luminescence, 48 h;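 further: potency means the concentration at half of the fitted maximal effect; 0% = DMSO wells and -100% = cell-free medium wells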
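% activity derives from luminescence (CellTiter-Glo), normalised to DMSO and no-cell wells. HT-1080-IDH1KD cells, 750/well, had 48 h compound exposure at 37 °C.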
IL1B secr inh: inflammasome signaling inhibition, IL-1 beta readout | THP-1 LPS/ATP IL-1B secretion, AlphaLISA, 16 h; stronger effect = lower value | actives 4.7% (n = 360,000) | activity change, % at 57.5 µM; in the data active means activity change below about -50%; inconclusive means mostly about -30% to -49%
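Secreted IL-1B measured by AlphaLISA bead assay after 16 h compound exposure of THP-1 cells; compounds (final up to 57.5 uM) added 1 h before LPS (250 ng/mL) and ATP (1.25 mM) stimulation; lower signal means less secretion.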
TDP1 cell noCPT: qHTS for Inhibitors of human tyrosyl-DNA phosphodiesterase 1 (TDP1): qHTS in cells in absence of CPT; DT40 Tdp1-/- hTDP1 cells, no CPT, ATP luminescence, 48 h; actives 15% (n = 420,000); Potency, µM (highest dose often 46.2 µM), for the others: at the highest dose activity change, negative = growth inhibition, actives largely listed as inhibitors; further: potency means the concentration at half of the fitted maximal effect; nearly all actives have a fitted effect of over 55% in size
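Chicken DT40 Tdp1-/- cells stably complemented with human TDP1 were seeded at 400 cells/well with DMSO in place of 20 nM camptothecin. After compound pinning, cells grew at least 48 hr at 37 °C; viability read by CellTiter-Glo luminescence.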
ALOX12 inh: blocks human arachidonate 12S-lipoxygenase. P18054. purified 12hLO, xylenol orange hydroperoxide absorbance. Potency, µM (top dose mostly 108 µM), without a hit: top-dose activity change, negative = inhibition, hits mostly inhibitors. actives 1.1% (n = 580,000); further: potency means the concentration at half of the fitted maximal effect
Target sequence (P18054 whole entry, looked up): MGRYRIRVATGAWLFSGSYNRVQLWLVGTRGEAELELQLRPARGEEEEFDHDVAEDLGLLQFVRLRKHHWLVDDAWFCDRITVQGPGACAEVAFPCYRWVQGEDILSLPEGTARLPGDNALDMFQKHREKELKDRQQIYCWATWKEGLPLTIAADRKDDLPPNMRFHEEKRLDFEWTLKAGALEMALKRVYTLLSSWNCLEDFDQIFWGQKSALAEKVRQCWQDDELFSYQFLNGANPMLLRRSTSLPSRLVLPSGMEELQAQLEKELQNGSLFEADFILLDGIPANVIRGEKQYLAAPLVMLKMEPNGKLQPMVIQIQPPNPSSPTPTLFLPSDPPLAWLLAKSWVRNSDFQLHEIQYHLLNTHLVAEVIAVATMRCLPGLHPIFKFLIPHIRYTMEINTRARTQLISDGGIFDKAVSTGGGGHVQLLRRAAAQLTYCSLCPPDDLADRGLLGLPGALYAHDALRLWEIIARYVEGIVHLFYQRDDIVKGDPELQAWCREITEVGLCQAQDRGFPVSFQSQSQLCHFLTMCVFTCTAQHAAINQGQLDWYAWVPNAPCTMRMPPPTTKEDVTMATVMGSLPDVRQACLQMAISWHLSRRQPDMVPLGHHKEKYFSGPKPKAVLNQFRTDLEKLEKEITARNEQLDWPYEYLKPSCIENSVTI
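Hydroperoxide product was detected by ferrous iron/xylenol orange as the 573 to 405 nm absorbance ratio. Arachidonic acid at 40 uM (final) was turned over for 30 min at room temperature by 150 nM human 12hLO, pH 7.0 Hepes buffer, after 15 min compound preincubation.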
TDP1 cell CPT: growth inhibition of DT40 Tdp1-/-;hTDP1 cells with camptothecin (screen for TDP1 inhibitors) | chicken DT40 Tdp1-/-;hTDP1 cells + 20 nM CPT, ATP luminescence, 48 h | Potency, µM (series often up to 46.2 µM), for the others: at the top dose activity change, negative = growth inhibition, hits mostly inhibitors | actives 12% (n = 420,000) | AID 686979; further: potency means the concentration at half of the fitted maximal effect; nearly all actives have a fitted effect of over 55% in size
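Chicken DT40 Tdp1-/- cells complemented with human TDP1, 400 cells/well, exposed to compounds plus 20 nM camptothecin for at least 48 h at 37 C; viability read as ATP content by CellTiter-Glo luminescence.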
HT1080-NT tox: kills 2HG-producing HT-1080-NT fibrosarcoma cells; actives 1.6% (n = 360,000); Potency, µM (top dose mostly 46.1 µM), for inactives: at the highest dose activity, negative = less viability, most hits filed as cytotoxic; AID 686970; HT-1080-NT fibrosarcoma viability, CellTiter-Glo ATP luminescence, 48 h;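 further: NT is the 2HG producing partner of a matched IDH1 knockdown line; potency means the concentration at half of the fitted maximal effect; 0% = DMSO-treated cells and -100% = media-only wells without cells; nearly all actives have a fitted effect of over 55% in size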
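Compounds were tested in concentration-response format on HT-1080-NT cells for 48 hours at 37 degrees C. Cell viability came from CellTiter-Glo luminescence; curves were classified by r2, response magnitude and activity.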
The depositor's hits bear a star; u = inconclusive; x = no result shown; [ ] = dose if it differs, or a comment. The entries come from a sample that favours hits as a whole. Unless noted, the call rests on the fitted dose curve; in most records, active means well fitted curve in the direction sought with a large enough effect; inconclusive means small, poorly fitted or top-dose-only effect, or another doubt; inactive means no such curve, though single readings can be large; an effect the other way counts as inactive or inconclusive. Unless noted, on the % scale 0 is the no-effect control and ±100 the full control effect.

SMILES | HT1080 IDH1KD tx | IL1B secr inh | TDP1 cell noCPT | ALOX12 inh | TDP1 cell CPT | HT1080-NT tox
O=C1CCCc2[nH]c3cccc(/C(=C/c4ccccc4)c4ccccc4)c3c21 | -7% | -1 | 18µM* | -9% | u | -17%
Cc1ccc(Nc2sc(C(=O)c3ccccc3)c(N)c2C(=O)Nc2ccc(Cl)cc2)cc1 | x | x | 18µM* | u | u | x
Cc1ccc(CNC(=O)[C@H](CC(C)C)NC(=O)N2CCn3c2nc2ccccc23)cc1 | x | x | x | 43% | x | x
Cc1cc(Cl)ccc1OCC(=O)NCCOc1nc(N2CCCCC2)nc(N2CCOCC2)n1 | 1% | 1 | 6.5µM* | 1% | 7.3µM* | 5%
Cc1ccccc1-n1sc2cc(F)ccc2c1=O | 21µM* | -105* | 2.6µM* | u | 1.8µM* | 18µM*
CC(=O)NNc1nc(-c2ccccc2)c2cc(Cl)ccc2n1 | 0% | -12 | -23% | 1% | -20% | -5%
CCC(C)c1ccc(NC(=S)N2CCN(S(C)(=O)=O)CC2)cc1 (configuration not stated) | 1% | -6 | 14% | -18% | -7% | -1%
O=C(CCC[C@@H]1[C@H]2CCCN3CCC[C@@H](CN1C(=O)c1cccnc1)[C@@H]23)NCc1ccccn1 | x | x | x | 393% | x | x
COc1ccc(/C=C/C(=O)Nc2cc(C)nn2-c2nc3ccccc3[nH]2)cc1 | -6% | -6 | 18µM* | 1% | u | -8%
c1nc(NC2CCNCC2)c2cc(-c3ccc4c(c3)OCO4)ccc2n1 | x | x | 15µM* | u | u | x
CCc1ccc(C(=O)Nc2nc3ccccc3[nH]2)cc1 | u | 0 | 12µM* | 3% | 18µM* | u
COc1ccccc1/C=c1\sc2nc(-c3ccccc3OC)nn2c1=O | -2% | 7 | 16µM* | -12% | u | -1%
COc1ccc(/C=N/NC(=O)c2cccc(C(=O)N/N=C/c3ccc(OC)c(OC)c3)n2)cc1OC | -5% | -6 | -7% | 8% | 1% | -9%
O=C(Nc1cc(Cl)ccc1O)c1cc(-c2ccco2)on1 | -9% | -27 | -29% | u | 6% | 0%
CCOc1ccc(/C=C/C(N)=O)cc1 | x | x | x | 25% | x | x
Cc1cccc(C(=O)Nc2cccc(-c3nc4ccccc4o3)c2)c1 | x | x | x | 1% | x | x
O=C(CSc1nnnn1C1CCCC1)c1ccc2c(c1)OCCO2 | -1%[9.24 µM] | u | u | -17% | 21µM* | 1%
CN(C)C(=O)N1CCCN(c2nc3ncccc3o2)CC1 | x | x | x | 9%[176 µM] | x | x
O=c1oc2ccccc2nc1/C=C(\O)c1ccccc1 | -5% | 39 | u | 242% | u | -6%
CNC1CCC(c2ccc(Cl)c(Cl)c2)c2ccccc21 (configuration not stated) | x | x | 18µM* | x | 15µM* | x
CS(=O)(=O)c1ccccc1C(=O)Nc1ccc(-c2nc3ccccc3[nH]2)cc1 | 0% | -7 | u | -23% | -23% | 3%
COc1ccc(Cc2nc3nccc(-c4cccc(OC)c4)n3n2)cc1 | x | x | x | 31% | x | x
Cc1[nH]nc2c1C(c1ccc(-c3ccc(Cl)cc3)o1)C(C#N)=C(N)O2 (configuration not stated) | u | -101* | u | u | 13µM* | u
COc1ccc(N2CCN(C(=O)c3ccc(Cn4nc(C)c([N+](=O)[O-])c4C)o3)CC2)cc1 | -19% | -12 | 13µM* | 479% | u | u
O=C(Nc1nc(COc2ccccc2)cs1)C12CC3CC(CC(C3)C1)C2 | u | -28 | u | 28µM* | 22µM* | 6.3µM*
SMILES | HT1080 IDH1KD tx | IL1B secr inh | TDP1 cell noCPT | ALOX12 inh | TDP1 cell CPT | HT1080-NT tox
CC(C)(C)OC(=O)NCCCC[C@H](NC(=O)c1nc[nH]c1C(=O)N1CCN(C(=O)OC(C)(C)C)CC1)C(=O)OC(C)(C)C | -8% | -8 | 23µM* | -1% | u | -2%
CN(C)CCNc1nc2c(c(=O)[nH]c(=O)n2C)n1Cc1cccc2ccccc12 | x | x | x | -11% | x | x
Cc1cccc(C(=O)Nc2ccc(C(=O)/C=C/c3ccncc3)cc2)c1 | u | 6 | u | u | u | u
NC(=O)c1c(-c2ccccc2)oc2ccc(O)cc12 | 6% | 0 | -14% | 23% | -23% | -5%
CCN(CC)S(=O)(=O)c1ccc(C(=O)Nc2ccc(Cc3ccncc3)cc2)cc1 | -15% | -83* | 15µM* | -1% | 16µM* | 1%
O=C(Nc1ccc(-c2csc(Nc3cccc(C(F)(F)F)c3)n2)cc1)c1ccccc1 | -12% | 89 | 9.2µM* | -10% | 4.6µM* | -23%
Nc1ncnc2c1ncn2C1C[C@H](O)[C@@H](CO)O1 (some centres not stated) | x | x | x | 10% | x | x
CCCCn1c(CN(C)Cc2ccccc2)nc2c1c(=O)n(C)c(=O)n2C | -13% | -13 | 4.1µM* | -8% | 6.5µM* | -9%
CCOc1cc(C(=O)Nc2ccc(-c3nc4cc(C)ccc4o3)cc2)cc(OCC)c1OCC | x | x | 9.2µM* | -8% | 12µM* | x
C[C@H](CO)N1C[C@H](C)[C@@H](CN(C)Cc2ccc3c(c2)OCO3)Oc2cc(Br)ccc2S1(=O)=O | -26% | 27 | 7.3µM* | -12% | 21µM* | 13%
CC(C(=O)Nc1ccccc1)N(c1cccc(Cl)c1)S(C)(=O)=O (configuration not stated) | 6% | -11 | -7% | 0% | -8% | 23%
